Screening results deposited in PubChem by several laboratories.
KKLEB cytotox – counter-screen for CF NF-kB inhibitors: cytotoxicity; KKLEB CF airway cells viability, ATPlite luminescence, overnight; stronger effect = lower value; cells stimulated with P. aeruginosa culture filtrate; activity change (cytotoxicity), % at 5 µM; actives 0.36% (n = 360,000); AID 602141;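 active = corrected activity change at or below -50% at 5 µM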
Mdm2 MdmX PPI – disrupts the human Mdm2-MdmX interaction. SaOS-2 split-luciferase Mdm2/MdmX complementation, luminescence. actives 3% (n = 330,000). O15151+Q00987. AID 485346. inhibition, % at 8 µM;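 active = inhibition of at least 50% at 8 µM in the primary screen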
Target sequence (O15151 whole entry, looked up): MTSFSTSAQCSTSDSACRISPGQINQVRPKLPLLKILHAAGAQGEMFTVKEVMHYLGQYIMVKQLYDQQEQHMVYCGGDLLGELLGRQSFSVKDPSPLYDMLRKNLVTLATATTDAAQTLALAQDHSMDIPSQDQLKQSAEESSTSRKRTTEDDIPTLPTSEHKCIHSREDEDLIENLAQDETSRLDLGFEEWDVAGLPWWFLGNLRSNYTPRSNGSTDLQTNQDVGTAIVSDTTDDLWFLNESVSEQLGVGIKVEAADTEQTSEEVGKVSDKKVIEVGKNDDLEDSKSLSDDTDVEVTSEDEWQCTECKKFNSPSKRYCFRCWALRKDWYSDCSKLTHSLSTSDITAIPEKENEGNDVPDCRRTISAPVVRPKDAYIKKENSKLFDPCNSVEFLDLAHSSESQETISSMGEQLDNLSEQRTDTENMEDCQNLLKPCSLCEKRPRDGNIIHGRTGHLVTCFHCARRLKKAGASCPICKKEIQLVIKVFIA
Target sequence (Q00987 whole entry, looked up): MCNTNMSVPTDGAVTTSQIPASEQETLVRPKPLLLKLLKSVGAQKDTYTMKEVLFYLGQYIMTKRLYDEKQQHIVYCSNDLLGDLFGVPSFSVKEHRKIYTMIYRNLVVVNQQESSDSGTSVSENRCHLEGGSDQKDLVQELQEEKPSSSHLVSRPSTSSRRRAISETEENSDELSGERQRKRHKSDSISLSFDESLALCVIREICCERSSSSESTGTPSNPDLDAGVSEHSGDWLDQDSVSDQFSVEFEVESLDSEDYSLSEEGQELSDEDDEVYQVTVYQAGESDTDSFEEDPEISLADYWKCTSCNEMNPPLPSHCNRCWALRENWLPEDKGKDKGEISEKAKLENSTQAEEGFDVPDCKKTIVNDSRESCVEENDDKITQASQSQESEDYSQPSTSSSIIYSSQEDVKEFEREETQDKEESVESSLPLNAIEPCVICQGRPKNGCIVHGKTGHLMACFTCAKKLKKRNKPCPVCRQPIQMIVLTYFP
CF NFkB block – cystic fibrosis NF-kB activation inhibition. AID 588850. actives 0.86% (n = 360,000). inhibition, % at 5 µM. KKLEB NF-kB-GFP reporter, PAF-induced, GFP fluorescence overnight;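 active = at least 50% inhibition at 5 µM, scaled per plate between neutral and stimulator controls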;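 also: PAF is a Pseudomonas aeruginosa culture filtrate used as stimulus; plate controls were PAF-stimulated DMSO wells for no effect and unstimulated DMSO wells for full effect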
HSP90 inh – blocks HSP90-mediated luciferase refolding in reticulocyte lysate; inhibition, % at 5.6 µM; Rabbit reticulocyte lysate, luciferase refolding luminescence, 3 h; actives 0.91% (n = 290,000); AID 1789;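 active = inhibition above the screen-wide mean plus 3 SD, computed separately per campaign, cut at about 16% in these data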;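 also: 0% = DMSO wells and 100% = 60 µM geldanamycin wells; inhibitors lower the luminescence because luciferase stays unfolded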
Peg3 prom inh – Peg3 promoter activity inhibition; HeLa PEG-Prom luciferase reporter, luminescence, overnight; inhibition, % at 20 µM; actives 1.7% (n = 360,000); AID 588405;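 active = inhibition of at least 50% at 20 µM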
LGR2 inh – blocks bursicon-induced cAMP signaling via Drosophila LGR2; AID 720647; inhibition, % at 9.99 µM; HEK293 LGR2, CRE-luciferase, bursicon-stimulated, 4 h; actives 0.35% (n = 380,000);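 active = drop in luminescence signal, shown as inhibition above about 50% in the replicate tests, limit read from the data, passing the limit was not always enough; inconclusive = probably only some replicates passing the limit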;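 also: agonist challenge used bursicon conditioned medium at about half maximal strength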
Mdm2-MdmX conf – confirmation of human Mdm2/MdmX interaction inhibitors | shares compounds with Mdm2 MdmX PPI | Mdm2-MdmX binding, luminescent assay | actives 55% (n = 10,000) | inhibition, % at 8 µM; in the data active = inhibition above about 40%
Full FLuc ctr – full-length luciferase inhibition in Mdm2/MdmX counter-screen | shares compounds with Mdm2 MdmX PPI | SaOS-2 full-length luciferase counterscreen, luminescence | inhibition, % at 8 µM | actives 77% (n = 6,200) | AID 504607;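 active = mean inhibition at 8 µM reaching about 37%, which flags the compound as non-specific, limit read from the data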;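 also: p53-null SaOS-2 cells with luciferase driven by a doxycycline-inducible promoter; compound on cells about two nights before reading with doxycycline added after day one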
An asterisk follows results filed as active; ? = inconclusive; . = no result shown; ! = not confirmed by another sample. Sampled rows, rich in hits. Any-hit rate of the full collection: about 3.6%.

SMILES | KKLEB cytotox | Mdm2 MdmX PPI | CF NFkB block | HSP90 inh | Peg3 prom inh | LGR2 inh | Mdm2-MdmX conf | Full FLuc ctr
Cc1ccc(-n2ncc(C(=O)Nc3cc(Cl)ccc3C)c2C2CCNCC2)cc1C | -6 | 66* | 6 | 0 | 7 | 6 | 38 | 72*
Cc1cccc(NC(=O)c2cnn(-c3ccc(F)cc3)c2C2CCNCC2)c1C | 4 | 26 | -9 | 0 | 12 | 10 | . | .
O=C(NCC[C@@H]1CC[C@@H](NC(=O)C2CCCC2)[C@@H](CO)O1)c1cnccn1 | . | . | . | . | . | -3 | . | .
COC(=O)c1ccc(-c2nc(CN3CCN(C(=O)c4ccco4)CC3)c(C)o2)cc1 | 1 | . | 4 | . | -3 | -7 | . | .
C[C@H](CO)N1C[C@H](C)[C@H](CN(C)CC2CCOCC2)Oc2ncc(-c3cccc(F)c3)cc2C1=O | . | . | . | . | . | -7 | . | .
O=C(NCc1ccncc1)c1cccc(S(=O)(=O)NCc2ccccc2)c1 | 1 | 27 | -7 | -4 | 14 | -2 | . | .
C1CCC(C(CC2CCCCN2)C2CCCCC2)CC1 (stereo not drawn) | -17 | 100* | 10 | 3 | 104* | 58*! | 99* | 24
O=C(NCc1ccccc1)C1=C[C@H](C2CCCCC2)C[C@H](OCc2ccc(CO)cc2)O1 | -53* | 51* | 56* | 0 | 9 | 8 | 63* | 60*
CN(C)CCCn1c(=O)n(C2CCCCC2)c(=O)c2c3c(sc21)CCCCC3 | -7 | 90* | 32 | . | 9 | -5 | 72* | 66*
CCC(=O)N(C)C[C@H]1Oc2cc(C#CC3CCCC3)ccc2S(=O)(=O)N([C@@H](C)CO)C[C@@H]1C | . | . | . | . | . | -12 | . | .
Cc1ccc(S(=O)(=O)N(C)C[C@@H]2OCCCC[C@@H](C)Oc3ccc(NC(=O)NC(C)C)cc3C(=O)N([C@H](C)CO)C[C@@H]2C)cc1 | . | . | . | . | . | -12 | . | .
CN(C)c1nc(N)nc(CSc2nc3cc(Cl)ccc3o2)n1 | -12 | -10 | -20 | 3 | -205 | . | . | .
COc1ccc(S(=O)(=O)N(C)C[C@H]2Oc3cc(Br)ccc3S(=O)(=O)N([C@H](C)CO)C[C@H]2C)cc1 | -15 | . | 27 | . | 20 | -10 | . | .
N#CCSc1nc2ccccc2c2nc3ccccc3n12 | -46 | 87* | 42 | 0 | 40 | 11 | 63* | 87*
Cc1ccc2nc(N/N=C\c3ccc([N+](=O)[O-])o3)nc(-c3ccccc3)c2c1 | 14 | 67* | -27 | 0 | 3 | . | 30 | .
COc1ccccc1C(=O)/C=C/c1ccc(N2CCCCC2)c([N+](=O)[O-])c1 | -34 | 99* | -2 | 4 | 105* | -11 | 37 | 70*
CCC(=O)NC(c1cc(Cl)c2cccnc2c1O)C(C)C (stereo not drawn) | 7 | 53* | 1 | . | 35 | 29 | 53* | 10
COc1cc(OC)cc(-c2nnc(SCC(=O)N3c4ccccc4Sc4ccccc43)o2)c1 | -5 | 54* | 14 | 0 | 17 | -4 | 12 | .
CN(C)CCCNC(=O)C[C@H]1C[C@H](C(=O)N2CCCCC2)[C@@]2(C)c3[nH]c4ccc(Cl)cc4c3CCN2C1=O | -14 | 12 | 5 | . | -21 | 4 | . | .
Cc1ccccc1NCc1ccc(O)c2ncccc12 | -22 | 84* | 36 | -1 | 31 | 14 | 76* | 41*
CCOC(=O)c1c(NC(=O)c2cc(C)on2)c2cc([N+](=O)[O-])ccc2n1C | . | 85* | . | 2 | . | . | 6 | .
COc1cc(OC)c(C(=O)/C=C/c2ccc(OCc3ccccc3)c(OC)c2)c(OC)c1 | 15 | 60* | -1 | 4 | 48 | 11 | 22 | .
O=C(Nc1nc(-c2ccccn2)cs1)c1cc(Cl)ccc1[N+](=O)[O-] | -2 | 83* | -44 | 2 | 47 | -6 | 75* | 32
NS(=O)(=O)c1ccc(N2N=C(c3ccccc3)CC2c2cccc(F)c2)cc1 (stereo not drawn) | 10 | . | 8 | 0 | 19 | 14 | . | .
Oc1c(C(c2ccccn2)N2CCCCC2)cc(Cl)c2cccnc12 (stereo not drawn) | -9 | 65* | -9 | 9 | 23 | 0 | 46* | 43*
SMILES | KKLEB cytotox | Mdm2 MdmX PPI | CF NFkB block | HSP90 inh | Peg3 prom inh | LGR2 inh | Mdm2-MdmX conf | Full FLuc ctr
C[C@H](CO)N1C[C@H](C)[C@@H](CN(C)C)Oc2cc(C#CC3(O)CCCC3)ccc2S1(=O)=O | . | . | . | . | . | -2 | . | .
O=C(C[C@H]1CC[C@@H](NC(=O)CC2CC2)[C@H](CO)O1)NCc1ccc(Cl)cc1 | . | . | . | . | . | 9 | . | .
C[C@@H]1CN([C@@H](C)CO)C(=O)c2cc(-c3ccccc3F)cnc2O[C@@H]1CN(C)Cc1cccc(C(=O)O)c1 | . | . | . | . | . | 8 | . | .
COCC(=O)Nc1ccc2c(c1)[C@H]1C[C@@H](CC(=O)NCc3ccncc3)O[C@H](CO)[C@H]1O2 | . | . | . | . | . | 6 | . | .
CC1CCN(CCOc2cccc(Br)c2)CC1 | 3 | -4 | 4 | 4 | -18 | 16 | . | .
COc1ccc(-c2csc(NC(=O)c3ccc(OCC(=O)N4CCOCC4)c(OC)c3)n2)cc1OC | -7 | 58* | -7 | -4 | 92* | . | 39 | .
Cc1ccc(C(=O)N/N=C/c2c(O)ccc3ccccc23)cn1 | 2 | 75* | 12 | -11 | 45 | 6 | 82* | 27
Cc1occc1C(=O)O/N=C(\N)c1ccccc1 | 1 | 72* | -14 | 3 | -121 | . | -2 | .
CCCNC(=O)C[C@@H]1CC[C@H]2[C@@H](COc3ccc(NC(=O)Nc4ccccc4)cc3C(=O)N2C)O1 | . | . | . | . | . | 2 | . | .
Cc1nn(-c2ccc([N+](=O)[O-])cc2)c2c1C(c1cccc(Br)c1)N1C(=N2)C(=O)Nc2ccccc21 (stereo not drawn) | -8 | 60* | -25 | -2 | 43 | 1 | 26 | .
CCCOc1ccc(C(=O)NNC(=S)NC(=O)c2ccco2)cc1 | -7 | 51* | 14 | 6 | 24 | 1 | 40 | 52*
CCCCC(=O)NC(c1cccs1)c1cc(Cl)c2cccnc2c1O (stereo not drawn) | -15 | 85* | 4 | 0 | 51* | 32 | 75* | 28
COc1cc(NC(=O)c2cnc(NCc3ccccc3)nc2C)cc(OC)c1OC | 4 | 29 | 5 | 2 | 19 | -20 | . | .
COc1ccc(-n2cc(CNCc3cccnc3)c(-c3cccc(F)c3)n2)cc1 | -7 | 5 | 4 | -1 | -55 | -21 | . | .
C[C@@H]1CN([C@@H](C)CO)C(=O)c2cc(C3=CCCC3)cnc2O[C@@H]1CN(C)C(=O)Nc1cccc(F)c1 | . | . | . | . | . | 28 | . | .
O=C(Cc1ccccc1)N1CC[C@@H]2[C@H]1c1cc(C#Cc3ccccc3)ccc1N[C@@H]2CO | . | . | . | . | . | 36 | . | .
